From PubChem BioAssay
Calls of active or inactive are those of the source.

Assays:
[1] = compound effects on differentiated 3T3-L1 adipocyte viability – cell-based, 3T3-L1 adipocytes, calcein-AM fluorescence, 48 h, basal, profiling panel (AID 1163); settings: 3T3-L1 adipocytes viability, higher = more signal
[2] = compound effects on hepatocellular carcinoma cell viability – HepG2, calcein-AM fluorescence, 48 h, basal, profiling panel (AID 1164); settings: higher = more signal
[3] = compound effects on multiple myeloma cell viability – MM1S, calcein-AM fluorescence, 48 h, basal, profiling panel (AID 1165); settings: higher = more signal;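 further: viability of MM1S multiple myeloma cells under basal unstimulated conditions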
[4] = calcein-AM signal in unstimulated myeloma cells – cell-based, calcein-AM fluorescence, 48 h, PK04 Diversity Set, profiling panel (AID 1166); settings: RPMI8226 myeloma viability, higher = more signal;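 further: cells grown under basal conditions without added stimulus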
[5] = JC-1 mitochondrial signal, unstimulated HepG2 cells – cell-based, JC-1 fluorescence, 24 h, 100 nL compound, profiling panel (AID 1167); settings: HepG2 mitochondrial potential, higher = more signal
[6] = JC-1 mitochondrial signal, unstimulated adipocytes – cell-based, JC-1 fluorescence, 3T3-L1 adipocytes, 24 h, 100 nL compound, profiling panel (AID 1168); settings: JC-1 mitochondrial fluorescence, higher = more signal, called active from +8 up or from −8 down
[7] = JC-1 mitochondrial signal, unstimulated myeloma cells – cell-based, JC-1 fluorescence, RPMI8226, 24 h, 100 nL compound, profiling panel (AID 1169); settings: JC-1 mitochondrial potential fluorescence, higher = more signal
[8] = JC-1 mitochondrial signal, unstimulated MM1S myeloma – cell-based, JC-1 fluorescence, 24 h, 100 nL compound, profiling panel (AID 1170); settings: MM1S mitochondrial potential, higher = more signal
[9] = resazurin metabolic signal in A549 cells – cell-based, resazurin fluorescence, 24 h, PK04 Diversity Set, profiling panel (AID 1171); settings: A549 viability, higher = more signal, called active from +8 up or from −8 down
[10] = resazurin metabolic signal in HepG2 cells – cell-based, resazurin fluorescence, 24 h, PK04 Diversity Set, profiling panel (AID 1172); settings: HepG2 viability, higher = more signal
[11] = budding yeast growth changes without added modifier – OD600, strain BY4716, 24 h, basal condition, primary screen (AID 1173); settings: S. cerevisiae BY4716 growth, OD600, 24 h; higher = more signal, called active from +8 up or from −8 down
[12] = viability profiling in MM1S myeloma cells – cell-based, resazurin fluorescence, basal, 24 h, PK04 Diversity Set, profiling panel (AID 1174); settings: higher = more signal, called active from +8 up or from −8 down
[13] = target: Dihydroorotate dehydrogenase (quinone), mitochondrial (Plasmodium falciparum (isolate 3D7)) (UniProt Q08210); experiment: inhibition of P. falciparum DHODH – biochemical, C-terminal His tag, absorbance 600 nm, primary screen (AID 1175); settings: PfDHODH enzyme, DCIP absorbance 600 nm; higher = more signal, called active from +8 up or from −8 down;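 further: recombinant parasite enzyme with a five histidine tag at its C terminus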
[14] = growth modulation of vineyard yeast isolate – strain RM11-1a, OD600, basal, 24 h, primary screen (AID 1177);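 further: cultures grown under basal conditions with no added stressor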; settings: S. cerevisiae RM11-1a growth, OD600, 24 h; higher = more signal, called active from +8 up or from −8 down
[15] = growth of efflux-deficient E. coli DRC39 – strain DRC39, OD650, 24 h, E. coli filamentation inducers, primary screen (AID 1178);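 further: growth measured as culture turbidity by optical density at 650 nm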; settings: E. coli DRC39 acrAB, higher = more signal, called active from +8 up or from −8 down
[16] = growth of efflux-deficient E. coli DRC39 – strain DRC39, OD650, 48 h, E. coli filamentation inducers, primary screen (AID 1179);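 further: screen aims at cell division blockers that make cells filament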; settings: E. coli DRC39 delta-acrAB growth, higher = more signal, called active from +8 up or from −8 down
[17] = viability profiling in RPMI8226 myeloma cells – cell-based, resazurin fluorescence, basal, 24 h, PK04 Diversity Set, profiling panel (AID 1180); settings: higher = more signal;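 further: RPMI8826 multiple myeloma cell line at 5000 cells per well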
[18] = target: E3 ubiquitin-protein ligase XIAP (Homo sapiens) (UniProt P98170); experiment: small molecules binding XIAP protein – biophysical, small-molecule microarray, fluorescence 635 nm, primary screen (AID 1181); settings: higher = more signal;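 further: score merges 667 nm emission and signal to noise over triplicate slides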
[19] = tested on: XIP peptide (Xip251-270) binding; experiment: XIP fragment 251-270 binding compounds – biochemical, small-molecule microarray, fluorescence 635/667 nm, 0.1 µg/mL protein, primary screen (AID 1182); settings: fluorescent protein binding, 635 nm, higher = more signal, called active from +8 up or from −8 down
XIP peptide (Xip251-270) = experiment: compounds binding XIP fragment 251-270 – biochemical, small-molecule microarray, fluorescence 635/667 nm, 0.5 µg/mL protein, primary screen (AID 1183); settings: fluorescence 635 nm, higher = more signal

Chain of E3 ubiquitin-protein ligase XIAP (Homo sapiens) (P98170 whole entry, looked up, the tested form may be a part): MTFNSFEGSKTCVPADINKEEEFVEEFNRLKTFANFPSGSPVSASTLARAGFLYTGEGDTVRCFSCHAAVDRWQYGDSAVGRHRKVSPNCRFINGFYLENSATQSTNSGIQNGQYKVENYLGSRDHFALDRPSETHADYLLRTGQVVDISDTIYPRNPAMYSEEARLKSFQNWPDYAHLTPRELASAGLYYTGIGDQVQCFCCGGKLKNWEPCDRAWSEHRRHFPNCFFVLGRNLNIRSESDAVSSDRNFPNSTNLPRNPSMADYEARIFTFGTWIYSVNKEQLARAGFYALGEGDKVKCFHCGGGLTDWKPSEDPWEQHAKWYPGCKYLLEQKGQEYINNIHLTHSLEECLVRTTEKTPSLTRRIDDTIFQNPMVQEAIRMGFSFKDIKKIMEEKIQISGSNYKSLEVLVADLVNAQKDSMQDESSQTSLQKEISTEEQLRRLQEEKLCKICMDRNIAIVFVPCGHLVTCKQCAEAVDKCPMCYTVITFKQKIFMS
Chain of Dihydroorotate dehydrogenase (quinone), mitochondrial (Plasmodium falciparum (isolate 3D7)) (Q08210 whole entry, looked up): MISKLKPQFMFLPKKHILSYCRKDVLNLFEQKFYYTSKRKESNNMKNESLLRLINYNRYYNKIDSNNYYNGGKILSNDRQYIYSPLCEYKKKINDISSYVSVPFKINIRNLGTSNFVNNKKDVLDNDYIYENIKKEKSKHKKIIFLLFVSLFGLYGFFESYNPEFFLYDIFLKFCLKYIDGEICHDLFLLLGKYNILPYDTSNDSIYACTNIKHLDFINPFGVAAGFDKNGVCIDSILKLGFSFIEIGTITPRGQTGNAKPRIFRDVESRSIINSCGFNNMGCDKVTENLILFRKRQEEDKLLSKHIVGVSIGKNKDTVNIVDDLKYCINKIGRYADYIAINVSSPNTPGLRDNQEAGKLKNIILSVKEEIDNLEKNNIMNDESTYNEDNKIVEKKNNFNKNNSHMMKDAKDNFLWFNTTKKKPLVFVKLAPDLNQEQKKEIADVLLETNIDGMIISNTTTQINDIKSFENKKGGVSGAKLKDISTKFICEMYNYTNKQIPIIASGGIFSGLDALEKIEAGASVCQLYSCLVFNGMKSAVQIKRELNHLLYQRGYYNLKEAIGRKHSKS

Row | SMILES | z-score [1] | z-score [2] | z-score [3] | z-score [4] | z-score [5] | z-score [6] | z-score [7] | z-score [8] | z-score [9] | z-score [10] | z-score [11] | z-score [12] | composite z-score [13] | z-score [14] | z-score [15] | z-score [16] | z-score [17] | composite z-score [18] | composite z-score [19] | composite z-score (XIP peptide (Xip251-270))
1 | CC(C)C[C@@H]1NC(=O)[C@H]2C[C@@H](C(=O)NCCCC[N+](C)(C)C)[C@@H](c3cccc(OCCO)c3)N2C1=O | 0.753 | -0.131 | 0.0808 | -0.583 | 1.22 | 1.37 (inactive) | -0.173 | 0.0969 | -0.474 (inactive) | 0.417 | -0.553 (inactive) | 0.932 (inactive) | -30.9 (active) | -0.915 (inactive) | 0.709 (inactive) | 0.569 (inactive) | 0.33 | -0.0476 | 1.85 (inactive) | 0.705
2 | O=C1c2ccccc2C(=O)c2cc([C@H]3Oc4ccccc4S(=O)(=O)N4CCC[C@@H]34)ccc21 | 1.07 | 0.158 | -2.6 | 0.558 | 2.04 | 0.282 (inactive) | 0.103 | -0.752 | 0.623 (inactive) | 1.62 | -2.8 (inactive) | 0.566 (inactive) | 0.342 (inactive) | -1.5 (inactive) | 2.89 (inactive) | 1.21 (inactive) | 0.476 | 0.0374 | -1.15 (inactive) | -1.82
3 | CCOC(=O)C[C@H]1[C@H](OC(=O)c2ccc(C(=O)c3ccccc3)cc2)[C@@H](NC(=O)Cc2ccc(OC)cc2)c2cc(OCCCO)ccc2N1C(=O)Cc1ccc(OC)cc1 | 0.234 | 0.398 | 0.856 | -0.481 | 2.05 | 0.755 (inactive) | -0.131 | 0.356 | 1.54 (inactive) | 0.964 | -1.99 (inactive) | 0.0905 (inactive) | 0.735 (inactive) | -1.05 (inactive) | 1.74 (inactive) | 1.06 (inactive) | 0.678 | 0.0871 | 0.608 (inactive) | 0.0768
4 | COCCOC(=O)N1C(=O)[C@@]2(c3cc(C#CCNC(N)=O)ccc31)[C@H](C(=O)NC[C@H](O)c1ccccc1)[C@H]1C(=O)O[C@H](c3ccccc3)[C@H](c3ccccc3)N1[C@@H]2c1ccc(O)cc1 | 0.539 | 0.315 | -0.825 | 0.987 | -0.549 | 0.962 (inactive) | 0.161 | -0.29 | 0.0618 (inactive) | 0.141 | -0.331 (inactive) | 0.751 (inactive) | -0.263 (inactive) | 0.436 (inactive) | -0.17 (inactive) | 0.316 (inactive) | 1.46 | 0.166 | 1.29 (inactive) | 0.178
5 | C/C=C/[C@@H](CCn1cc(CCO[Si](C(C)C)(C(C)C)C(C)C)nn1)[Si](C)(C)c1ccc(OC)cc1 | 0.925 | 0.359 | -1.17 | -1.21 | 3.71 | 1.12 (inactive) | 0.236 | 2.03 | 7.86 (inactive) | 4.46 | -2.21 (inactive) | 1.91 (inactive) | -1.14 (inactive) | -4 (inactive) | 2.42 (inactive) | 1.89 (inactive) | 5.22 | -0.169 | -0.411 (inactive) | -1.48
6 | COCCCNC(=O)[C@@]1(C)c2ccccc2C(=O)N(Cc2cc(F)cc(C(F)(F)F)c2)[C@H]1c1ccc(CO)cc1 | 0.604 | -0.176 | 0.534 | -0.0765 | 1.32 | 0.0832 (inactive) | -0.69 | 0.659 | 0.914 (inactive) | -0.0724 | 0.416 (inactive) | 1.09 (inactive) | 0.408 (inactive) | 1.35 (inactive) | 1.04 (inactive) | 0.359 (inactive) | 1.31 | 2.62 | -0.268 (inactive) | -1.16
7 | C=CCN1C(=O)[C@@]2(O[C@@H](CCn3cc(CCO)nn3)[C@H]([Si](C)(C)c3ccc(OC)cc3)[C@H]2C)c2cc(NC(=O)c3ccc(OC)cc3)ccc21 | 1.2 | -0.408 | -2.91 | -3.3 | 0.978 | 0.659 (inactive) | -0.925 | 0.212 | -1.27 (inactive) | -0.322 | -4.11 (inactive) | -1.55 (inactive) | -0.118 (inactive) | 0.901 (inactive) | 1.55 (inactive) | 1 (inactive) | -1.51 | -0.168 | -0.025 (inactive) | 0.442
8 | CCOC(=O)C[C@H]1[C@H](OC(=O)c2cc3ccccc3oc2=O)[C@@H](NC(=O)c2ccccc2)c2cc(OCCCO)ccc2N1C(=O)Cc1ccc(OC)cc1 | 2.5 | -0.382 | 0.497 | -1.86 | 1.66 | 0.965 (inactive) | -0.295 | 1.13 | -0.53 (inactive) | -0.259 | -1.99 (inactive) | 0.757 (inactive) | -2.68 (inactive) | -0.859 (inactive) | 3.23 (inactive) | 1.78 (inactive) | 0.625 | -0.139 | 0.282 (inactive) | 0.273
9 | COCCOC(=O)N1C(=O)[C@@]2(c3cc(C#CC4(O)CCCCCC4)ccc31)[C@H](C(=O)NC[C@H](O)c1ccccc1)[C@H]1C(=O)O[C@H](c3ccccc3)[C@H](c3ccccc3)N1[C@@H]2c1ccccc1OCCO | 1.76 | -1.41 | -3.26 | -3.76 | -1.3 | 0.951 (inactive) | -0.939 | -1.75 | -0.0869 (inactive) | -0.0252 | 1.26 (inactive) | -1.35 (inactive) | 0.811 (inactive) | 3.05 (inactive) | 0.634 (inactive) | 1.05 (inactive) | -1.93 | -0.105 | 0.551 (inactive) | 0.751
